The source made the active and inactive calls.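 Rule for the calls: active = inhibition above about 23% in any of six single-dose repeats (limit read from the data); inactive = the rest.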
These compounds were tested against Intestinal-type alkaline phosphatase (Homo sapiens) (UniProt P09923) (assay: human IAP inhibitors, confirmation, biochemical, luminescence, single concentration, uHTS hits (AID 434927;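 note: plate controls were DMSO wells with enzyme for no effect and wells lacking enzyme for full effect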)). Conditions: purified human IAP, CDP-Star luminescence, 30 min; at 8.3 µM; stronger effect = higher value.
Intestinal-type alkaline phosphatase (Homo sapiens), sequence (P09923 whole entry, looked up): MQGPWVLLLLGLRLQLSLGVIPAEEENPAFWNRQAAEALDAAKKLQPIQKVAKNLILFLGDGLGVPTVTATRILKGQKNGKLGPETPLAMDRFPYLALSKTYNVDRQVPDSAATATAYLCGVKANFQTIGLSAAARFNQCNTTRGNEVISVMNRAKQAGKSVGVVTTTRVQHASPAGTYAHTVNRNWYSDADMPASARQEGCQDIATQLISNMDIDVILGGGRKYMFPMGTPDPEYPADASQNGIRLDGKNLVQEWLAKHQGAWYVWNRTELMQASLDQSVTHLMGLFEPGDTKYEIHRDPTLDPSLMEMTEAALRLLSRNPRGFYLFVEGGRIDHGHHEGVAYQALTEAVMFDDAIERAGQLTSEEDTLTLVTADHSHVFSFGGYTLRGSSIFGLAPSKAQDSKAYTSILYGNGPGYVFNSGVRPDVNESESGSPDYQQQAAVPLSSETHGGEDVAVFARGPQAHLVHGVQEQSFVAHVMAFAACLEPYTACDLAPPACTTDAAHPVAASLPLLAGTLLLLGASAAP

Structure (SMILES)	inhibition
OC1CN=C2Sc3ccccc3N2C1 (stereo not given)	-100% (inactive)
CCC(C)(C)C1CCc2[nH]nc(C(=O)N/N=C(\C)c3ccco3)c2C1 (stereo not given)	62.7% (active)
CCOC(=O)c1c(C)[nH]c(C(=O)N/N=C/c2cc([N+](=O)[O-])ccc2O)c1C	29.6% (active)
Cc1c(C(=O)N/N=C/c2c(O)ccc3ccccc23)nnn1-c1nonc1N	-86.1% (inactive)
O=C(CSc1ncn[nH]1)NCCc1ccccc1	-113% (inactive)
CC(NS(=O)(=O)c1ccc(Br)cc1)C(=O)Nc1nc2ccccc2[nH]1 (stereo not given)	66.7% (active)
CSCCC(NS(=O)(=O)c1ccc(C)cc1)C(=O)NNC(=O)c1csc(N2CCOCC2)n1 (stereo not given)	48.3% (active)
Cc1cc(OCC(=O)Nc2ncn[nH]2)ccc1Cl	-87% (inactive)
O=c1c(O[C@@H]2O[C@H](CO)[C@@H](O)[C@H](O)[C@H]2O)c(-c2ccc(O)c(O)c2)oc2cc(O)cc(O)c12	48% (active)
O=C(CN1CCN(C(=O)N2CCCCC2)CC1)Nc1ccc(F)cc1	-97.3% (inactive)
N#CCN1C(=S)N=C(Nc2cccc(Cl)c2)C12CCCCC2	-55.5% (inactive)
COc1ccc(C=C2C(=O)c3ccccc3C2=O)cc1O	56.2% (active)
CCOC(=O)c1c(NC(=O)Cn2cc([N+](=O)[O-])cn2)sc2c1CCC2	-90.5% (inactive)
COC(=O)CN1C(=O)C(O)(CC(=O)c2ccc(C)cc2)c2ccccc21 (stereo not given)	45.9% (active)
O=C1C2C3C=CC(C3)C2C(=O)N1c1n[nH]c(-c2cccnc2)n1 (stereo not given)	-82.5% (inactive)

Source: PubChem BioAssay AID434927 (Sanford-Burnham Center for Chemical Genomics, 2010)
